Assay [1] can be described thus: ATG_GRE_CIS: Attagene CIS-FACTORIAL HepG2 Assay for human Glucocorticoid Response Elements (GRE) (AID 2282947). Conditions: HepG2 GRE cis-reporter, Attagene multiplex mRNA; actives raise or lower the signal. In outline: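 Transiently transfected HepG2 cells carrying GRE cis-reporter units (endogenous TF activity) dosed 24 h; reporter mRNA quantified by RT-PCR, 6-FAM labelling, HpaI digestion and capillary electrophoresis. Bidirectional fit versus DMSO baseline.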

Assay [2] in a line: ATG_ISRE_CIS: Attagene CIS-FACTORIAL HepG2 Assay for human Interferon Regulatory Factor 1 (IRF1) binding to an Interferon-Stimulated Response Element (ISRE) (AID 2282948). Conditions: HepG2 ISRE cis-reporter (Attagene), mRNA transcription readout; actives raise or lower the signal. The gist of the method:
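HepG2 cells transiently transfected with multiplexed cis-promoter reporter units; after 24 h compound exposure, reporter mRNA quantified by RT-PCR, FAM labelling, HpaI digestion and capillary electrophoresis. Bidirectional fit versus DMSO baseline.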

Assay [3] is described as follows: ATG_M_32_CIS: Attagene CIS-FACTORIAL HepG2 Assay for M32 Transcription Factor (Internal Marker) (AID 2282949).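 Further: background control marker of the multiplexed CIS panel rather than a real target.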 To be noted: HepG2 Attagene cis-factorial M32 reporter, mRNA; actives raise or lower the signal. In outline: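 Fluorescent capillary electrophoresis peaks of HpaI-digested, FAM-labelled RT-PCR reporter products give the signal. Source: transiently transfected human liver HepG2 cells, 24 h after chemical dosing; bidirectional fitting against DMSO.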

A short description of assay [4]: ATG_M_06_CIS: Attagene CIS-FACTORIAL HepG2 Assay for M06 Transcription Factor (Internal Marker) (AID 2282950). To be noted: HepG2 Attagene CIS-FACTORIAL M06 internal marker reporter; actives raise or lower the signal. The gist of the method: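 Cells (HepG2, transiently carrying cis-driven reporter units) receive chemical for 24 h before RNA isolation. Reporter cDNA is PCR-amplified, FAM-labelled by primer extension, HpaI-digested and sized on a capillary analyser.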

Assay [5] has as its target Hypoxia-inducible factor 1-alpha (Homo sapiens) (UniProt Q16665). The experiment in a line: ATG_HIF1a_CIS: Attagene CIS-FACTORIAL HepG2 Assay for human Hypoxia Inducible Factor 1 (HIF1A) (AID 2282951). To be noted: HepG2 Attagene cis-factorial HIF1a reporter transcription; actives raise or lower the signal. In outline:
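Transient MRTU transfection of human HepG2 liver cells, 24 h compound treatment, then total RNA isolation, oligo(dT) reverse transcription, PCR amplification, fluorescent labelling and capillary electrophoresis of reporter fragments. Gain or loss relative to DMSO.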

The target of assay [6] is Hepatocyte nuclear factor 6 (Homo sapiens) (UniProt Q9UBC0). In words: ATG_HNF6_CIS: Attagene CIS-FACTORIAL HepG2 Assay for human Hepatocyte Nuclear Factor 6 (HNF6) (AID 2282952). Conditions: HepG2 Attagene cis-factorial HNF6 reporter transcription; actives raise or lower the signal. The gist of the method: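 Transiently transfected HepG2 cells expressing cis-regulated reporter transcription units were exposed to chemical for 24 h in a 24-well format. Reporter transcript abundance was determined by fluorescence capillary electrophoresis.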

Assay [7] concerns the target Heat shock factor protein 1 (Homo sapiens) (UniProt Q00613). The experiment in a line: ATG_HSE_CIS: Attagene CIS-FACTORIAL HepG2 Assay for human Heat Shock Transcription Factor 1 (HSE) (AID 2282953). To be noted: HepG2 HSE cis-reporter, Attagene RNA transcription; actives raise or lower the signal. In outline:
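Liver-derived HepG2 cells carry transiently introduced multiple reporter units governed by cis promoters. Reporter RNA measured 24 h post-dose through reverse transcription, PCR amplification, fluorescent labelling and capillary electrophoresis, normalised to DMSO.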

A short description of assay [8]: ATG_MRE_CIS: Attagene CIS-FACTORIAL HepG2 Assay for human Metal Responsive Element (MRE) (AID 2282954). To be noted: HepG2 MRE cis-reporter transcription, Attagene multiplex; actives raise or lower the signal. The gist of the method: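 HepG2 cells transiently transfected with cis-element-driven reporter units; mRNA measured 24 h after dosing. Reporter transcripts quantified by RT-PCR, FAM labelling, HpaI digestion and capillary electrophoresis; bidirectional fit versus DMSO.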

Assay [9] is described as follows: ATG_PBREM_CIS: Attagene CIS-FACTORIAL HepG2 Assay for human Phenobarbital-responsive Enhancer Module (PBREM) (AID 2282955). To be noted: HepG2 PBREM cis-reporter, Attagene multiplexed transcription; actives raise or lower the signal. The gist of the method: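 Endogenous transcription factors in human liver HepG2 cells drive a PBREM cis-element reporter, whose transcript level after 24 h treatment is quantified by RT-PCR with capillary electrophoresis; activity fitted in both directions against DMSO.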

In assay [10] the target is Paired box protein Pax-6 (Homo sapiens) (UniProt P26367). The experiment in a line: ATG_Pax6_CIS: Attagene CIS-FACTORIAL HepG2 Assay for human Paired Box 6 (PAX6) (AID 2282956). Conditions: HepG2 CIS-FACTORIAL PAX6 reporter transcription, RNA readout; actives raise or lower the signal. In outline:
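HepG2 cells transiently transfected with multiplexed cis-promoter reporter units (endogenous TF activity) were dosed for 24 h. Reporter mRNA was quantified by RT-PCR, 6-FAM labeling, HpaI digestion and capillary electrophoresis; bidirectional fitting versus DMSO baseline.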

Assay [11] in a line: ATG_PXRE_CIS: Attagene CIS-FACTORIAL HepG2 Assay for human Pregnane X Receptor Element (PXRE) (AID 2282957). Conditions: HepG2 Attagene CIS-FACTORIAL PXRE reporter, mRNA; actives raise or lower the signal. The gist of the method: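 Cis-element reporter mRNA in human hepatoma HepG2 cells is measured 24 h post-dosing by RT-PCR, primer-extension labeling and capillary electrophoresis; gain or loss of signal is fitted relative to DMSO.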

Assay [12] in a line: ATG_RORE_CIS: Attagene CIS-FACTORIAL HepG2 Assay for human RAR-related Orphan Receptor Element (RORE) (AID 2282959). Conditions: HepG2 Attagene cis-factorial RORE reporter, mRNA; actives raise or lower the signal. The gist of the method:
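Transient MRTU transfection of human HepG2 liver cells (FuGene 6); 24 h compound exposure; TriZol RNA, oligo(dT) RT, PCR, FAM labeling, HpaI cut, CE fragment analysis. DMSO = negative control/baseline.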

A short description of assay [13]: ATG_Sox_CIS: Attagene CIS-FACTORIAL HepG2 Assay for human SRY-box transcription factor (SOX) (AID 2282960). To be noted: HepG2 Attagene cis-factorial SOX reporter, mRNA; actives raise or lower the signal. The gist of the method:
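Endogenous factor activity in human liver HepG2 cells carrying transfected cis-regulated reporter units. RNA taken 24 h post-dose, reverse-transcribed, PCR-amplified and sized by capillary electrophoresis. Gain or loss of signal fitted relative to DMSO.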

For assay [14], the target named is Transcription factor Sp1 (Homo sapiens) (UniProt P08047). In words: ATG_Sp1_CIS: Attagene CIS-FACTORIAL HepG2 Assay for human Specificity Protein 1 (Sp1) (AID 2282961). Conditions: HepG2 Sp1 cis-reporter transcription, actives raise or lower the signal. The gist of the method: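 Transient MRTU-transfected HepG2, 24 h compound exposure. Total RNA → oligo(dT) RT → PCR of reporter → 6-FAM primer extension → HpaI digest → CE. Endpoint fitted both directions vs DMSO.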

The nature of assay [15]: ATG_SREBP_CIS: Attagene CIS-FACTORIAL HepG2 Assay for human Sterol Regulatory Element Binding (SREBP) (AID 2282962). Conditions: HepG2 Attagene cis-factorial SREBP reporter, mRNA; actives raise or lower the signal. The gist of the method: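 HepG2 cells transiently transfected with multiplexed cis-element reporter units report endogenous transcription factor activity. After 24 h of chemical exposure, reporter mRNA was quantified by RT-PCR, 6-FAM labelling, HpaI digestion and capillary electrophoresis; bidirectional fits used DMSO as baseline.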

The target in assay [16] is Signal transducer and activator of transcription 3 (Homo sapiens) (UniProt P40763). In words: ATG_STAT3_CIS: Attagene CIS-FACTORIAL HepG2 Assay for human Signal Transducer and Activator of Transcription 3 (STAT3) (AID 2282963). Conditions: HepG2, Attagene cis-factorial STAT3 reporter transcription; actives raise or lower the signal. In outline:
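HepG2 cells transiently transfected with multiple cis-element-driven reporter units report endogenous transcription factor activity. After 24 h compound exposure, reporter mRNA is measured by RT-PCR, 6-FAM labelling, HpaI digestion and capillary electrophoresis. Fitted bidirectionally versus DMSO.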

Assay [17] in a line: ATG_TA_CIS: Attagene CIS-FACTORIAL HepG2 Assay for human TA Basal Promoter (AID 2282964). Conditions: HepG2 Attagene CIS-factorial TA basal promoter reporter; actives raise or lower the signal. In outline: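 Background internal-marker endpoint from a 52-component HepG2 cis-reporter panel. Cells treated 24 h; reporter transcripts quantified via RT-PCR and CE fluorescence against DMSO baseline.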

Assay [18] in a line: ATG_TCF_b_cat_CIS: Attagene CIS-FACTORIAL HepG2 Assay for human T-Cell-Factor with beta-catenin (TCF/b-cat) (AID 2282965). To be noted: HepG2 TCF/beta-catenin cis-reporter transcription, actives raise or lower the signal. The gist of the method: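 HepG2, transient MRTU transfection, cis-element-driven reporters (endogenous TFs). 24 h compound exposure. Readout: reporter mRNA by RT-PCR + 6-FAM primer extension, HpaI digest, capillary electrophoresis. Gain/loss fit vs DMSO baseline.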

The nature of assay [19]: ATG_PPRE_CIS: Attagene CIS-FACTORIAL HepG2 Assay for human Peroxisome Proliferator-activated Response Element (PPRE) (AID 2282958). To be noted: HepG2 PPRE cis-element reporter, Attagene transcription factor profiling; actives raise or lower the signal. The gist of the method:
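HepG2, transient MRTU transfection (cis promoter elements, endogenous TFs). 24 h dosing. RNA → oligo(dT) RT → PCR → 6-FAM primer extension → HpaI digest → CE. Bidirectional fit vs DMSO.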

The source made the active and inactive calls. How the source made its calls: active means hit-call score of the fitted dose curve at least 0.9, where 1 is the maximum; inactive means score below 0.9.

Sequence of Paired box protein Pax-6 (Homo sapiens) (P26367 whole entry, looked up): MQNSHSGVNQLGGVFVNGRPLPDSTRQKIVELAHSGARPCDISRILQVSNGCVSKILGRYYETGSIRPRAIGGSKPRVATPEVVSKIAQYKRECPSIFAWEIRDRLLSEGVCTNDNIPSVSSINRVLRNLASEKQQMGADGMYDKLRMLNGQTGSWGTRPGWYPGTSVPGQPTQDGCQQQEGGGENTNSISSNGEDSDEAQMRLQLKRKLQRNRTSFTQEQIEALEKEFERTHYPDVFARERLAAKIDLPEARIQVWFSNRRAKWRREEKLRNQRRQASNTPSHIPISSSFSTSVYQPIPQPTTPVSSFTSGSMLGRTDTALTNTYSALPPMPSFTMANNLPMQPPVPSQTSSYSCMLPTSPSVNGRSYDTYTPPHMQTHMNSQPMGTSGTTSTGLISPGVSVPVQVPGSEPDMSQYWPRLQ
Sequence of Hepatocyte nuclear factor 6 (Homo sapiens) (Q9UBC0 whole entry, looked up): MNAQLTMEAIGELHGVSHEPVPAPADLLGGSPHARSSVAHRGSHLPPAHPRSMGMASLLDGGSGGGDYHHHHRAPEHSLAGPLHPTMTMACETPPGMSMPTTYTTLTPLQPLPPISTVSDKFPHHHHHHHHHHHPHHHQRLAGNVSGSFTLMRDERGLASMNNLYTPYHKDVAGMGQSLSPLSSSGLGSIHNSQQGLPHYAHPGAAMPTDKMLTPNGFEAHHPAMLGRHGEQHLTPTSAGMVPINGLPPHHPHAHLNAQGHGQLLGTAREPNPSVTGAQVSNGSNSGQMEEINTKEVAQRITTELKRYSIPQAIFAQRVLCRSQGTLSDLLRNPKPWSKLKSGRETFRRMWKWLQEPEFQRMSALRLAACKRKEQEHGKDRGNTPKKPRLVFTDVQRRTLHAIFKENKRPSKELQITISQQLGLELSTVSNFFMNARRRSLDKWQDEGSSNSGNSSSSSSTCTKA
Sequence of Signal transducer and activator of transcription 3 (Homo sapiens) (P40763 whole entry, looked up): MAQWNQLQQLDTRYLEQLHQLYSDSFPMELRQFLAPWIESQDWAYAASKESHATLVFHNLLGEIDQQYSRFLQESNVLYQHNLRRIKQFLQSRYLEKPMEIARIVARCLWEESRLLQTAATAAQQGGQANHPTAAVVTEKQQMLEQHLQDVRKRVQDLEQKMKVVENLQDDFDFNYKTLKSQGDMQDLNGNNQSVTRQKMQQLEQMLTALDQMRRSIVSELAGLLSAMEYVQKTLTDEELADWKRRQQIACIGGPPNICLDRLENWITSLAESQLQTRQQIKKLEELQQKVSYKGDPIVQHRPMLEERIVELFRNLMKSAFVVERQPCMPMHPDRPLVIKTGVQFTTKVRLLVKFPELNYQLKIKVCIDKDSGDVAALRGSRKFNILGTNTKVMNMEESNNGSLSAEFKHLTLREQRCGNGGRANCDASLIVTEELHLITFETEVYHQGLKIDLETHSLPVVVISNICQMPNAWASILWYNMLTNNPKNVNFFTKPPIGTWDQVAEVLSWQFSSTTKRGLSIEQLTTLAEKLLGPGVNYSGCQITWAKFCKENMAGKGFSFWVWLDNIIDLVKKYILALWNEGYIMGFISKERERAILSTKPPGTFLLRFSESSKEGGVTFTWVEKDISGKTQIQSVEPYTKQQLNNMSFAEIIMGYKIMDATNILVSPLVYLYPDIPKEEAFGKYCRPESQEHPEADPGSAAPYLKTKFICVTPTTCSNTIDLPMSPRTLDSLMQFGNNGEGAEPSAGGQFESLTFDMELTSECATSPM
Sequence of Transcription factor Sp1 (Homo sapiens) (P08047 whole entry, looked up): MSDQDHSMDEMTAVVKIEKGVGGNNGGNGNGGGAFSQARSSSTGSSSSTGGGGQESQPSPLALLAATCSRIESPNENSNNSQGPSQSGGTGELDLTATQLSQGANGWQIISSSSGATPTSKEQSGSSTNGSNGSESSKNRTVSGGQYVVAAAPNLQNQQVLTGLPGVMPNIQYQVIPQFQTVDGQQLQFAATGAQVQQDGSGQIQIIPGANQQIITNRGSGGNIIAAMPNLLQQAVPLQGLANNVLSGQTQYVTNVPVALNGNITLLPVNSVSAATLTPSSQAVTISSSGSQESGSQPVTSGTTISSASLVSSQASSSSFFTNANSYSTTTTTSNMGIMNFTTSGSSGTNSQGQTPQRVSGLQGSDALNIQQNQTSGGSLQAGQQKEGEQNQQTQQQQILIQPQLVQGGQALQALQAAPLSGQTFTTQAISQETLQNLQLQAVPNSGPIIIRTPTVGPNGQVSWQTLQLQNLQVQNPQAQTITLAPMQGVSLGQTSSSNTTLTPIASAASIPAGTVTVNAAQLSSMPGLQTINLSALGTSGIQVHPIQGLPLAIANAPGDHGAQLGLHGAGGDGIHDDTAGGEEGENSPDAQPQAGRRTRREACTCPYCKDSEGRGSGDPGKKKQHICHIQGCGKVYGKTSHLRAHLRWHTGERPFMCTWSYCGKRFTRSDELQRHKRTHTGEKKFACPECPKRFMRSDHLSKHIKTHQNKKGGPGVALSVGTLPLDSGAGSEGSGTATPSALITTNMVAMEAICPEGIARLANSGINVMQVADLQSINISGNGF
Sequence of Heat shock factor protein 1 (Homo sapiens) (Q00613 whole entry, looked up): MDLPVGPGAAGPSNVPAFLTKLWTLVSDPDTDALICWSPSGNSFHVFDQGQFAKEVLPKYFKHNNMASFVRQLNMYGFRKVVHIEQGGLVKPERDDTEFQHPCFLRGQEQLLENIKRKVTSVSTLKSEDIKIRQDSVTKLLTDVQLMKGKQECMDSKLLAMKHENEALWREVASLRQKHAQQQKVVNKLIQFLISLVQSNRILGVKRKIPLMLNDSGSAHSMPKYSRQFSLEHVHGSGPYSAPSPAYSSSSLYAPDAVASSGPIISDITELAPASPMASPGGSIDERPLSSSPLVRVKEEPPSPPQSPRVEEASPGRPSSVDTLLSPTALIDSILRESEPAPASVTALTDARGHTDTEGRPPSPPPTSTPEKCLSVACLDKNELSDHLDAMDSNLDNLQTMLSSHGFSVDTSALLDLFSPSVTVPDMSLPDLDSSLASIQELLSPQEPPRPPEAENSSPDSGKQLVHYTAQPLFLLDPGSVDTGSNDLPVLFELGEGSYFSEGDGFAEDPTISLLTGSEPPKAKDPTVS
Sequence of Hypoxia-inducible factor 1-alpha (Homo sapiens) (Q16665 whole entry, looked up, the tested form may be a part): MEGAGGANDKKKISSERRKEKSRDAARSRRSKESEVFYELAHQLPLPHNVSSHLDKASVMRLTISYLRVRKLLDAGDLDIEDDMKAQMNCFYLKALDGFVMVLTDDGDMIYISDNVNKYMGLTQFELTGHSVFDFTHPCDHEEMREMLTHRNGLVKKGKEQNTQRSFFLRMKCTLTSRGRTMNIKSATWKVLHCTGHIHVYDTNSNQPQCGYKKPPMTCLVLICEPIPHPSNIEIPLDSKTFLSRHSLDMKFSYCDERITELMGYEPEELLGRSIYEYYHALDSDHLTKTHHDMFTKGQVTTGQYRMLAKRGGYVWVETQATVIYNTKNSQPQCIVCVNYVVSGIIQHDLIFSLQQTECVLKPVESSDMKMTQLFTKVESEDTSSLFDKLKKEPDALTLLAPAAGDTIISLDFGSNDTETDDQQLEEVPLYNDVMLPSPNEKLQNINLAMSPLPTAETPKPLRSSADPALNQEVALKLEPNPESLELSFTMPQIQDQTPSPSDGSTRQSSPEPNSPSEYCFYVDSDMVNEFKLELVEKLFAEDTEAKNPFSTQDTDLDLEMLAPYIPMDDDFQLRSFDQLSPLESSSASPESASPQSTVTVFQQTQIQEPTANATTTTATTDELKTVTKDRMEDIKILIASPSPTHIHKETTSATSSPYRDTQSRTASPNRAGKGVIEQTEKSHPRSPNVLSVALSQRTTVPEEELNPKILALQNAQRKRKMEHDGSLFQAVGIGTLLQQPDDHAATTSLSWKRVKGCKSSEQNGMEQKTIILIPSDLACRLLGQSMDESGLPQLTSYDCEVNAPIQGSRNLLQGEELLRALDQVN

On to `CNC(=S)N(C)C`, for which the outcome in [1], in assay [2], in [3], in [4], in [5] and in [6] was inactive. Also, the compound was classed as inactive in assay [7], in assay [8], in assay [9], in assay [10], in [11] and in assay [12]. The compound was classed as inactive in assay [13], in [14], in assay [15], in assay [16], in [17] and in assay [18].

`OCCNCc1ccccc1`: the compound was classed as inactive in [1], in assay [2], in [3], in assay [4], in [5] and in assay [6]. Moreover, the outcome in [7], in [8], in [9], in assay [10], in [11] and in assay [19] was inactive. Also, the compound was called inactive in assay [12], in assay [13], in [14], in assay [15], in assay [16] and in assay [17]. Besides, in assay [18], the call was inactive.

What is called AC50 is the concentration giving half of the maximal activity seen. On to `Cc1ccc([N+](=O)[O-])cc1S(=O)(=O)O`, for which the compound was classed as inactive in assay [1], in assay [2], in assay [3], in [4], in [5] and in assay [6]. Further, the result in assay [7], in [8], in assay [10], in [11], in assay [19] and in assay [12] was inactive. The call in assay [15], in [16], in assay [17] and in assay [18] was inactive. In addition, the AC50 in assay [13] was 180 µM (active); in assay [14], 156 µM (active).

With `CCCCCCCCC(=O)OCC`, the result in assay [1], in [2], in assay [3], in assay [4], in assay [5] and in [6] was inactive. Moreover, the result in assay [7], in [8], in [10], in [11], in assay [19] and in [12] was inactive. The outcome in assay [13], in [14], in assay [15], in assay [16] and in [17] was inactive.

These data come from PubChem BioAssay (EPA / NIEHS).
